Whole data set: some 16,000 sequences, median “rpm ratio (pull-down/input)” near 0.5, cut for the highest 2% near 5.5. The sample as a whole holds a higher share of the highest values than the screen did.

This assay addresses T1, MBP-FoxP3dN (Mus musculus, UniProt Q99JB6 188-423).
T1 sequence: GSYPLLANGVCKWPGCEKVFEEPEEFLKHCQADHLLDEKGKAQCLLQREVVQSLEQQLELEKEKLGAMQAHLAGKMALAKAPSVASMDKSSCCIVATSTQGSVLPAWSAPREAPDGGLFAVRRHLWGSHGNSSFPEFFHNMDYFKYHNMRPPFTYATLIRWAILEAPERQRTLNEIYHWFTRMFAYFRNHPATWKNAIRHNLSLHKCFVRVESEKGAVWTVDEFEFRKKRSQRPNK
The experiment in a line: PD-seq (MBP pull-down with sequencing); 20 mM Tris-HCl pH 7.5, 100 mM NaCl, 1.5 mM MgCl2, 0.4 uM protein, 0.1 uM dsDNA library, 30 min, room temperature, amylose pull-down; high values mean tight binding. As to conditions: protein: recombinant; tags: His6-MBP; chain copies: 2; dsDNA, one strand shown. In short, it runs like this: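 A degenerate double-stranded DNA library, filled in with Klenow, was added at 0.1 µM to 0.4 µM His6-MBP-tagged mouse FoxP3 or FoxP1 fragment lacking the N-terminus, expressed in E. coli. Incubation lasted 30 min at room temperature in Tris pH 7.5 buffer with NaCl and MgCl2, after which complexes were collected on amylose resin, washed three times, digested with proteinase K to free the DNA, barcoded by PCR and sequenced by Illumina. Binding is the pooled-replicate reads-per-million enrichment of pull-down over input.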
“GATGATTGTTCTCCCAGCTGATGAATTGTTAGTTTCGAGTAAACAAATTTTCCTAATCTTTCTGTTCAAGCGCCATCTAC”: the binding signal is 4.23 RPM ratio (pull-down/input).
As for “GATGATTGTTCTCCCAGCTGATGAATTTTAGGCCTCGAGTAAACAAATTTTCCTAATCTTTCTGTTCAAGCGCCATCTAC”, the figure is 0.444 RPM ratio (pull-down/input); as for “GATGATTGTTCTCCCAGCTGATGAATTGCGCCTGTCGAGTAAACAAATTTTCCTAATCTTTCTGTTCAAGCGCCATCTAC”, 6.14 RPM ratio (pull-down/input); as for “GATGATTGTTCTCCCAGCTGATGAATTGTTTGTCTCGAGTAAACAAATTTTCCTAATCTTTCTGTTCAAGCGCCATCTAC”, 7.63 RPM ratio (pull-down/input).
As for “GATGATTGTTCTCCCAGCTGATGAATTTATTACGTCGAGTAAACAAATTTTCCTAATCTTTCTGTTCAAGCGCCATCTAC”, the figure is 1.22 RPM ratio (pull-down/input); as for “GATGATTGTTCTCCCAGCTGATGAATTAGCCTCCTCGAGTAAACAAATTTTCCTAATCTTTCTGTTCAAGCGCCATCTAC”, 1.57 RPM ratio (pull-down/input); as for “GATGATTGTTCTCCCAGCTGATGAATTGCCAAATTCGAGTAAACAAATTTTCCTAATCTTTCTGTTCAAGCGCCATCTAC”, 0.453 RPM ratio (pull-down/input).
With “GATGATTGTTCTCCCAGCTGATGAATTCGTGCATTCGAGTAAACAAATTTTCCTAATCTTTCTGTTCAAGCGCCATCTAC”, the binding signal is 6.29 RPM ratio (pull-down/input).
With “GATGATTGTTCTCCCAGCTGATGAATTTTATTAGTCGAGTAAACAAATTTTCCTAATCTTTCTGTTCAAGCGCCATCTAC” the figure was 4.27 RPM ratio (pull-down/input).
Take “GATGATTGTTCTCCCAGCTGATGAATTATGAGAGTCGAGTAAACAAATTTTCCTAATCTTTCTGTTCAAGCGCCATCTAC”: the binding signal is 0.397 RPM ratio (pull-down/input).
With “GATGATTGTTCTCCCAGCTGATGAATTTTATGTGTCGAGTAAACAAATTTTCCTAATCTTTCTGTTCAAGCGCCATCTAC” the figure was 2.49 RPM ratio (pull-down/input); with “GATGATTGTTCTCCCAGCTGATGAATTAGATGTGTCGAGTAAACAAATTTTCCTAATCTTTCTGTTCAAGCGCCATCTAC”, 2.71 RPM ratio (pull-down/input); with “GATGATTGTTCTCCCAGCTGATGAATTTGCCGCATCGAGTAAACAAATTTTCCTAATCTTTCTGTTCAAGCGCCATCTAC”, 1.35 RPM ratio (pull-down/input).
With “GATGATTGTTCTCCCAGCTGATGAATTCTCGGCATCGAGTAAACAAATTTTCCTAATCTTTCTGTTCAAGCGCCATCTAC” the figure was 0.601 RPM ratio (pull-down/input); with “GATGATTGTTCTCCCAGCTGATGAATTATACGAGTCGAGTAAACAAATTTTCCTAATCTTTCTGTTCAAGCGCCATCTAC”, 0.404 RPM ratio (pull-down/input); with “GATGATTGTTCTCCCAGCTGATGAATTCCTCGCATCGAGTAAACAAATTTTCCTAATCTTTCTGTTCAAGCGCCATCTAC”, 0.768 RPM ratio (pull-down/input).
As for “GATGATTGTTCTCCCAGCTGATGAATTCACCTTATCGAGTAAACAAATTTTCCTAATCTTTCTGTTCAAGCGCCATCTAC”, the figure is 0.363 RPM ratio (pull-down/input); as for “GATGATTGTTCTCCCAGCTGATGAATTTATTTCTTCGAGTAAACAAATTTTCCTAATCTTTCTGTTCAAGCGCCATCTAC”, 3.01 RPM ratio (pull-down/input).
For “GATGATTGTTCTCCCAGCTGATGAATTATATTTATCGAGTAAACAAATTTTCCTAATCTTTCTGTTCAAGCGCCATCTAC”, the binding signal is 5.59 RPM ratio (pull-down/input).
As for “GATGATTGTTCTCCCAGCTGATGAATTTAGCATTTCGAGTAAACAAATTTTCCTAATCTTTCTGTTCAAGCGCCATCTAC”, the figure is 6.35 RPM ratio (pull-down/input); as for “GATGATTGTTCTCCCAGCTGATGAATTCTTTTTATCGAGTAAACAAATTTTCCTAATCTTTCTGTTCAAGCGCCATCTAC”, 0.332 RPM ratio (pull-down/input); as for “GATGATTGTTCTCCCAGCTGATGAATTCTGTTGTTCGAGTAAACAAATTTTCCTAATCTTTCTGTTCAAGCGCCATCTAC”, 7.51 RPM ratio (pull-down/input).

These data come from paper PMC12820563, “FoxP3 forms a head-to-head dimer in vivo and stabilizes its multimerization on adjacent microsatellites”.
